Laboratory results from the supplement of paper PMC7411640.
Where a name gives a salt, the structure may show the parent alone.

System: MDA-MB-468
Assay: phospho-S6 immunofluorescence (DAPI-normalised), per-plate z-score; higher = higher phospho-S6 signal (less pathway suppression)
Conditions: 24 h
Procedure: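 GPCR-targeted compound library (MedChemExpress HY-L006) tested on MDA-MB-468 PTEN-null TNBC cells in 384-well plates at 0.1, 1 or 10 uM, combined with vehicle, GDC0941 450 nM or lapatinib 1 uM, for 24 h. Phospho-S6 (S240/244) immunofluorescence normalised to DAPI and expressed as a per-plate z-score; values are the mean of biological triplicates.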

| SMILES | phospho-S6 immunofluorescence (z-score) (co-treatment: GDC0941 450 nM) | phospho-S6 immunofluorescence (z-score) (co-treatment: lapatinib 1 uM) | phospho-S6 immunofluorescence (z-score) (co-treatment: vehicle) |
| --- | --- | --- | --- |
| CNC(=O)[C@H]1O[C@@H](n2cnc3c(NCc4cccc(I)c4)nc(Cl)nc32)[C@H](O)[C@@H]1O (compound 10 µM) | -1.27 | -1.18 | -2.34 |
| O=C(Nc1cc(Cl)cc(Cl)c1)[C@H]1CCCC[C@H]1C(=O)O (compound 10 µM) | 0.83 | 0.12 | 0.42 |
| C[C@H](NC(=O)c1c(C(F)F)nn(C)c1Oc1cccc(C(F)(F)F)c1)c1ccc(C(=O)O)cc1 (compound 10 µM) | 0.32 | 0.46 | -0.56 |
| CC[C@@H]1C(=O)OC[C@@H]1Cc1cncn1C [Pilocarpine (Hydrochloride)] (compound 10 µM) | -0.79 | -0.13 | -0.68 |
| CC(=O)Nc1cccc2c1c(Sc1ccc(Cl)cc1)c(C)n2CC(=O)O (compound 10 µM) | 0.52 | 0.08 | -0.17 |
| O=C(c1ccc(F)cc1)N1CCC[C@H](c2nc(-c3ccc(F)cc3)no2)C1 (compound 10 µM) | -2.64 | -3.29 | -2.93 |
| Cc1sc(C)c(C(=O)NC2(c3ccc(C(=O)O)cc3)CC2)c1Cc1ccc(C(F)(F)F)cc1 (compound 10 µM) | -1.42 | -0.58 | 0.73 |
| Cc1ccccc1C(=O)Nc1ccc(C(=O)N2CCCC(N(C)C)c3ccccc32)cc1 (stereo not drawn) [Mozavaptan] (compound 10 µM) | -0.25 | -0.18 | -0.16 |
| CC(N)(C(=O)O)c1ccc(C(=O)O)cc1 (racemic) (compound 10 µM) | 0.62 | 0 | 0.84 |
| CN1[C@@H]2CC[C@H]1C[C@@H](OC(=O)c1c[nH]c3ccccc13)C2 [Tropisetron] (compound 10 µM) | 0.73 | 1.44 | 0.31 |
| CCCCC[C@H](O)/C=C/[C@H]1[C@H](O)CC(=O)[C@@H]1CCCCCCC(=O)O [Prostaglandin E1] (compound 10 µM) | -0.04 | 1.48 | -0.27 |
| C[C@H]1CN(C[C@H](Cc2ccccc2)C(=O)NCC(=O)O)CC[C@@]1(C)c1cccc(O)c1 [Alvimopan (dihydrate)] (compound 10 µM) | -0.22 | 0.49 | -0.86 |
| CCc1nc2c(C)nc(C)cc2n1-c1ccc(CCNC(=O)NS(=O)(=O)c2ccc(C)cc2)cc1 [Grapiprant] (compound 10 µM) | -0.05 | -0.15 | -0.51 |
| CCCNS(=O)(=O)Nc1ncnc(OCCOc2ncc(Br)cn2)c1-c1ccc(Br)cc1 [Macitentan] (compound 10 µM) | 0.32 | 0.71 | -0.16 |
| NC(=O)c1ccc[n+]([O-])c1 [Nicotinamide N-oxide] (compound 10 µM) | 0.09 | 0.22 | -0.26 |
| OCC1OC(n2cnc3c(NCCc4ccccc4)ncnc32)C(O)C1O (stereo not drawn) [N6-(2-Phenylethyl)adenosine] (compound 10 µM) | 0.87 | 1.11 | 0.72 |
| CCC(N)(C(=O)O)c1ccc(C(=O)O)cc1 (stereo not drawn) (compound 10 µM) | 0.66 | 0.12 | -0.54 |
| Cc1cccc(C#Cc2ccccc2)n1 [MPEP (Hydrochloride)] (compound 10 µM) | -0.92 | 0.68 | -0.14 |
| CC(ONC(=O)c1cc(C(F)(F)F)cc(C(F)(F)F)c1)C(=O)Nc1ccc(Cl)cc1 (stereo not drawn) (compound 10 µM) | -3.03 | -1.73 | -2.5 |
| COc1cc(C(=O)N(CCCc2ccccc2)Cc2ccc(CC(=O)O)cc2)cc(OC)c1C (compound 10 µM) | -0.21 | 0.49 | -0.17 |
| C(=C\c1ccccc1)/CN1CCN(C(c2ccccc2)c2ccccc2)CC1 [Cinnarizine] (compound 10 µM) | 0.86 | 0.22 | 1.3 |
| CN1CCC(=C2c3ccccc3CCn3c(C=O)cnc32)CC1 [Alcaftadine] (compound 10 µM) | -0.88 | 1.09 | -0.66 |
| COc1cc(NC(=O)CCN2CCC(OC(=O)Nc3ccccc3-c3ccccc3)CC2)c(Cl)cc1CNC[C@H](O)c1ccc(O)c2[nH]c(=O)ccc12 [Batefenterol] (compound 10 µM) | -3.26 | -4.13 | 0.38 |
| CC[C@H](C)[C@@H]1NC(=O)[C@H](Cc2ccc(O)cc2)NC(=O)[C@@H](N)CSSC[C@@H](C(=O)N2CCC[C@H]2C(=O)N[C@@H](CC(C)C)C(=O)NCC(N)=O)NC(=O)[C@H](CC(N)=O)NC(=O)[C@H](CCC(N)=O)NC1=O [Oxytocin (acetate)] (compound 10 µM) | -0.77 | -0.07 | -0.87 |
| CCNC(=O)[C@@H]1CCCN1C(=O)[C@H](CCCNC(=N)N)NC(=O)[C@H](CC(C)C)NC(=O)[C@@H](COC(C)(C)C)NC(=O)[C@H](Cc1ccc(O)cc1)NC(=O)[C@H](CO)NC(=O)[C@H](Cc1c[nH]c2ccccc12)NC(=O)[C@H](Cc1cnc[nH]1)NC(=O)[C@@H]1CCC(=O)N1 [Buserelin (Acetate)] (compound 10 µM) | 0.78 | 0.63 | 0.53 |
| CCNC1(C(N)=O)CCN(c2ncnc3c2nc(-c2ccccc2Cl)n3-c2ccc(Cl)cc2)CC1 [Otenabant] (compound 10 µM) | -1.75 | -2.03 | -0.02 |

| SMILES | phospho-S6 immunofluorescence (z-score) (co-treatment: GDC0941 450 nM) | phospho-S6 immunofluorescence (z-score) (co-treatment: lapatinib 1 uM) | phospho-S6 immunofluorescence (z-score) (co-treatment: vehicle) |
| --- | --- | --- | --- |
| COc1cccc(CCc2ccccc2OCC(CN(C)C)OC(=O)CCC(=O)O)c1 (stereo not drawn) [Sarpogrelate (hydrochloride)] (compound 10 µM) | 0.63 | -0.51 | -0.15 |
| O=C(O)COc1cccc(CN(Cc2ccc(-n3cccn3)cc2)S(=O)(=O)c2cccnc2)c1 [Taprenepag] (compound 10 µM) | -0.91 | 0.34 | -0.73 |
| CN1[C@@H]2CC[C@H]1C[C@@H](OC(=O)C(O)c1ccccc1)C2 (stereo partly drawn) [Homatropine (Bromide)] (compound 10 µM) | -0.26 | 0.08 | 0.37 |
| Clc1ccc2nsnc2c1NC1=NCCN1 [Tizanidine (hydrochloride)] (compound 10 µM) | 1.42 | -0.07 | 0.54 |
| CCc1nn(CCCN2CCN(c3cccc(Cl)c3)CC2)c(=O)n1CCOc1ccccc1 [Nefazodone (hydrochloride)] (compound 10 µM) | -4.37 | -2.37 | -1.26 |
| Cc1ccc(C)c(OCCn2cc(C(=O)O)c3ccccc32)c1 (compound 10 µM) | 0.61 | -0.34 | -0.21 |
| CC1(C)O[C@@H]2C[C@H]3[C@@H]4CCC5=CC(=O)C=C[C@]5(C)[C@H]4[C@@H](O)C[C@]3(C)[C@]2(C(=O)CO)O1 [Desonide] (compound 10 µM) | -0.1 | 0.54 | 1.16 |
| c1ccc(CN(CC2=NCCN2)c2ccccc2)cc1 [Antazoline (hydrochloride)] (compound 10 µM) | 0.27 | 0.23 | 1.23 |
| CN(C)CCc1c[nH]c2ccc(Cn3cncn3)cc12 [Rizatriptan (benzoate)] (compound 10 µM) | -1.62 | 0.19 | -1.1 |
| CN1CCC(=C2c3ccccc3CCc3cccnc32)CC1 [Azatadine (dimaleate)] (compound 10 µM) | 0 | 0.29 | -0.32 |
| C[N+]1(C)[C@@H]2C[C@@H](OC(=O)C(O)(c3cccs3)c3cccs3)C[C@H]1[C@@H]1O[C@@H]12 [Tiotropium (Bromide)] (compound 10 µM) | -0.58 | 0.42 | -0.69 |
| O=C(CCCN1CCC(O)(c2ccc(Cl)cc2)CC1)c1ccc(F)cc1 [Haloperidol] (compound 10 µM) | 1.78 | -0.01 | 0.93 |
| CCN1CCCC1CNC(=O)c1cc(S(=O)(=O)CC)c(N)cc1OC (stereo not drawn) [Amisulpride] (compound 10 µM) | 0.37 | 0.58 | 0.83 |
| O=C(NC(Cc1cc(=O)[nH]c2ccccc12)C(=O)O)c1ccc(Cl)cc1 (stereo not drawn) [Rebamipide] (compound 10 µM) | 0.69 | 1.1 | 0.16 |
| OC(CNCC(O)C1CCc2cc(F)ccc2O1)C1CCc2cc(F)ccc2O1 (stereo not drawn) [Nebivolol (hydrochloride)] (compound 10 µM) | -2.5 | -3.76 | -2.22 |
| CC(C)NCC(O)c1ccc(O)c(O)c1 (stereo not drawn) [Isoprenaline (hydrochloride)] (compound 10 µM) | 0.63 | 2.74 | 1.65 |
| O=C(N[C@@H]1CC[C@@H](c2cccc(F)c2F)CN(CC(F)(F)F)C1=O)N1CCC(n2c(=O)[nH]c3ncccc32)CC1 (compound 10 µM) | 0.18 | 0.53 | -0.42 |
| CCOC(=O)c1ccc(-n2cc(Cc3cnc(OCC)nc3)c(=O)nc2SCc2ccc(F)cc2)cc1 (compound 10 µM) | -3.26 | -3.79 | -4.85 |
| O=C(Nc1ccccc1)C12CC1C(=NO)c1ccccc1O2 (stereo not drawn) (compound 10 µM) | -0.19 | -0.81 | 0.75 |
| C[C@]12C=CC(=O)C=C1CC[C@@H]1[C@@H]2[C@@H](O)C[C@@]2(C)[C@H]1CC[C@]2(O)C(=O)CO [Prednisolone] (compound 10 µM) | 0.01 | 1.18 | 0.05 |
| CCCC(=O)OC(CNC(C)(C)C)COc1nsnc1N1CCOCC1 (racemic) [(RS)-Butyryltimolol] (compound 10 µM) | 0.09 | -0.58 | -0.47 |
| c1ccc(NCc2ccc(CNc3ccccn3)cc2)nc1 (compound 10 µM) | 0.88 | -0.48 | 0.72 |
| CCN(CC)CCNC(=O)c1cc(Cl)c(N)cc1OC [Metoclopramide (hydrochloride hydrate)] (compound 10 µM) | -0.35 | 0.77 | 0.05 |
| O=C(Nc1ccc(Cl)cc1CN1C(=O)c2ccccc2C1=O)c1ccccc1O (compound 10 µM) | -1.83 | -0.3 | -0.57 |
| CC[C@H](C)[C@@H]1NC(=O)[C@H](Cc2ccc(OC)cc2)NC(=O)CCCSC[C@@H](C(=O)N2CCC[C@H]2C(=O)N[C@@H](CC(C)C)C(=O)NCC(N)=O)NC(=O)[C@H](CC(N)=O)NC(=O)[C@H](CCC(N)=O)NC1=O [Carbetocin] (compound 10 µM) | 0.31 | -0.07 | 0.3 |
